According to ChEMBL document CHEMBL3988442, “University of Dundee, Small-Polar-MMV Screening Library” (2021):
For some of these results: Results with a measured potency or affinity are listed apart.

Columns and labels:
Set-up in all cases: scale not given: direction of the effect not stated beside the values
[1] = target: Protein translocase subunit SecA (Escherichia coli (strain K12)) (UniProt P10408); test: Assay to Identify E. coli SecA ATPase Inhibitors; assay type: functional; details: 30 µM
Sequence of Protein translocase subunit SecA (Escherichia coli (strain K12)) (P10408 whole entry): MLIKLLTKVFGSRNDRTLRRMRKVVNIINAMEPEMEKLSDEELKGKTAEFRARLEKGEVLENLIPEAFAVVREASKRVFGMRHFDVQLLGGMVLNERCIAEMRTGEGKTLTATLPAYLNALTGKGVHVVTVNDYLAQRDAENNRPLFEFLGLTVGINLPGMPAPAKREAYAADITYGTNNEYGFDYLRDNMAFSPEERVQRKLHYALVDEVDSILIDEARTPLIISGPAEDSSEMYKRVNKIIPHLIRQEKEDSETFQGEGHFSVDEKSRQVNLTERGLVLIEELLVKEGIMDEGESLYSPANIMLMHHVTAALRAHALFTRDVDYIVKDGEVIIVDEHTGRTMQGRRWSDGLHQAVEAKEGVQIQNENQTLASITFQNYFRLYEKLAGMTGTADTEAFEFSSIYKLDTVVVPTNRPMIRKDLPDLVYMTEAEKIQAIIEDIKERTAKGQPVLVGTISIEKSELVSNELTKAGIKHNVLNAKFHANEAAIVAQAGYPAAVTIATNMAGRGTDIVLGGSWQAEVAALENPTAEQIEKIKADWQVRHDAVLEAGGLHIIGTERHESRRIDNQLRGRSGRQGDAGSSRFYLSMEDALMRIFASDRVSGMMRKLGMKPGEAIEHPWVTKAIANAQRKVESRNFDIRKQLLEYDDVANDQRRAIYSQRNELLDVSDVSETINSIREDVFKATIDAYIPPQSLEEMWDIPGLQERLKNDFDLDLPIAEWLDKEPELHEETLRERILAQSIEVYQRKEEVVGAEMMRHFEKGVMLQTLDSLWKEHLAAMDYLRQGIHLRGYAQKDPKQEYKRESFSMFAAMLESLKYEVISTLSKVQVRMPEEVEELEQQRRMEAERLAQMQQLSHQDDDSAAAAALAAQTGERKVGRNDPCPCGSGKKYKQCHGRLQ

[2] = target: T1, Ubiquitin-activating enzyme e1, putative (Leishmania donovani (strain BPK282A1)) (UniProt E9BSI1); test: Leishmania donovani Ubiquitin Activating Enzyme (LdE1); assay type: functional; details: 30 µM
T1 sequence (whole entry): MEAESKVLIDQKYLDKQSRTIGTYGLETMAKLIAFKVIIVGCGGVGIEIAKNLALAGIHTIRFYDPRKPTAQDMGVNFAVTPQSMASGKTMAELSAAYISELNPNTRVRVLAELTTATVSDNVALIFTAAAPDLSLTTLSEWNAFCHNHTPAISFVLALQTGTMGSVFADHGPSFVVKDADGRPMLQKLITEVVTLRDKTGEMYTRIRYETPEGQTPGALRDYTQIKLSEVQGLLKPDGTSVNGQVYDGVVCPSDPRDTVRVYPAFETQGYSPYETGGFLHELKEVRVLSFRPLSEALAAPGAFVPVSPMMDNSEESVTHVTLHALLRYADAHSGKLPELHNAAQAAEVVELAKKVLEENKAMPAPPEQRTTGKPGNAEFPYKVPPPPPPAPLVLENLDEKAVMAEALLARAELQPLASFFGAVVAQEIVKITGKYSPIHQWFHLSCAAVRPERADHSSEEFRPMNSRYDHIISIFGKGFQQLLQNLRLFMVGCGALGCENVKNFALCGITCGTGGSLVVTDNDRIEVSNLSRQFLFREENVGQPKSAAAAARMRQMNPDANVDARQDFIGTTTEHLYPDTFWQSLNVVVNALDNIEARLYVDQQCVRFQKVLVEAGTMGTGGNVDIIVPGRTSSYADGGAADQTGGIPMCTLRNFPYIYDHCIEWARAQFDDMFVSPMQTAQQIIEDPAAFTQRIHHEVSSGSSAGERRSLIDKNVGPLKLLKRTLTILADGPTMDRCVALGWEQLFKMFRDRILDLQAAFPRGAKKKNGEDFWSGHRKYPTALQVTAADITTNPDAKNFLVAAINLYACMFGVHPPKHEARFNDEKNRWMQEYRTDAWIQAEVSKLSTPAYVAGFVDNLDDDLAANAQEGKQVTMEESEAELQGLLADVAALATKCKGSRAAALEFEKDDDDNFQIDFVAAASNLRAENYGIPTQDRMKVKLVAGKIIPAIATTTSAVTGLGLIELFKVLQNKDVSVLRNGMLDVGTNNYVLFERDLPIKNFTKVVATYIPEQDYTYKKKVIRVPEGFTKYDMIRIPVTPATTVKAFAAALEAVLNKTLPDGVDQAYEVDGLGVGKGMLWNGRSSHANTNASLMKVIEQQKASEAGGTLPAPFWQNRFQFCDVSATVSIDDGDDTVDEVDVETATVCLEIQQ

[3] = target: AMP-activated protein kinase, AMPK (Homo sapiens) (UniProt P54646+O43741+P54619+Q9UGJ0+Q9Y478+Q13131+Q9UGI9); test: AMP-dependent Kinase enzyme assay. An in vitro enzyme assay that detects ADP turnover that is directly proportional to AMPK activity. This uses naive AMPK that is activated during the assay with MK-8722; assay type: functional; details: 30 µM
[4] = target: Sialic acid-binding Ig-like lectin 9 (Homo sapiens) (UniProt Q9Y336); test: Hs-Siglec9 ALPHAscreen SOP 20170721; details: 10 µM
Sequence of Sialic acid-binding Ig-like lectin 9 (Homo sapiens) (Q9Y336 whole entry): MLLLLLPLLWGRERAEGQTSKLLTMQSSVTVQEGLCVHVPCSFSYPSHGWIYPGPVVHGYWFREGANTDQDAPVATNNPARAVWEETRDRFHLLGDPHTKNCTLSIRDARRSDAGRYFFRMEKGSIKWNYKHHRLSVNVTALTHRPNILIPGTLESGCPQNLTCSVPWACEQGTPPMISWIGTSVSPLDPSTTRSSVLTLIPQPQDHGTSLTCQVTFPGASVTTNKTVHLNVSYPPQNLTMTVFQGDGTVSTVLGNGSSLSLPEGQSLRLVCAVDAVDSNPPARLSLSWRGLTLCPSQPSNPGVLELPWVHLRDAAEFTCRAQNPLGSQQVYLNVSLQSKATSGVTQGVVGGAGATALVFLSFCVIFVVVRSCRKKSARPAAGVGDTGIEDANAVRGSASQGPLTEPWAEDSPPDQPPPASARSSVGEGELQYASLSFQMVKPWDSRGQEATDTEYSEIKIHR

Trypanosoma cruzi = test: Trypanosoma cruzi phosphomannomutase and mannose-1-phosphate guanylyltransferase assay; assay type: functional; details: 10 µM
[5] = target: T2, Arginase-2, mitochondrial (Homo sapiens) (UniProt P78540); test: in vitro enzyme assay to detect the production of urea directly proportional to the activity of Arginase II; assay type: functional; details: 33.3 µM; note: in the data most compounds retested in dose-response had high values
T2 sequence (whole entry): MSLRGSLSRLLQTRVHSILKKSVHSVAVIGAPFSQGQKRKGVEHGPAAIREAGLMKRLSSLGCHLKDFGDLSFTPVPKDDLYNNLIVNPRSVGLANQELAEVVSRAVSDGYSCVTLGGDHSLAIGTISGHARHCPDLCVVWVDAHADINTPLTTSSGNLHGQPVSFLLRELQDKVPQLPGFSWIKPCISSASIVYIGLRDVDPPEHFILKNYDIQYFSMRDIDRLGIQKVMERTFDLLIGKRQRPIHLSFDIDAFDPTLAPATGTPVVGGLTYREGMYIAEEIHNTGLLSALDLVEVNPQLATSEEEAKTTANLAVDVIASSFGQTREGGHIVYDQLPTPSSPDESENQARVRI

[6] = target: T3, Proteasome subunit beta (Trypanosoma cruzi) (UniProt O96673); test: Trypanosoma cruzi proteasome chymotrypsin-like activity (TcProtChymo) assay.; note: in the data most compounds retested in dose-response had high values; assay type: functional; details: 9.37 µM
T3 sequence (whole entry): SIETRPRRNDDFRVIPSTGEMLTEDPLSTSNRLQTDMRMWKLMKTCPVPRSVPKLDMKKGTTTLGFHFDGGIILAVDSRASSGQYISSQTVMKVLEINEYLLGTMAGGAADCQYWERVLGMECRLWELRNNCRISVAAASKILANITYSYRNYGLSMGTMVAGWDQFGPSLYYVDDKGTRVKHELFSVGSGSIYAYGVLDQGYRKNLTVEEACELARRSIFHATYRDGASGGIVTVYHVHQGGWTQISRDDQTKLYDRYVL

Homo sapiens = species: Homo sapiens; test: To identify inhibition of the IFN signalling (Jak-Stat) pathway via expression of an eGFP reporter gene under the control of an IFN-stimulated response element (ISRE) containing MxA promoter.; assay type: functional; details: 30 µM
[7] = target: T4, Tyrosyl-tRNA synthetase, putative (Trypanosoma cruzi (strain CL Brener)) (UniProt Q4DSP6); test: Trypanosoma cruzi tyrosyl tRNA synthetase (TcYRS) _High Tyrosine SOP; assay type: functional; details: 30 µM; note: in the data most compounds retested in dose-response had high values
T4 sequence (whole entry): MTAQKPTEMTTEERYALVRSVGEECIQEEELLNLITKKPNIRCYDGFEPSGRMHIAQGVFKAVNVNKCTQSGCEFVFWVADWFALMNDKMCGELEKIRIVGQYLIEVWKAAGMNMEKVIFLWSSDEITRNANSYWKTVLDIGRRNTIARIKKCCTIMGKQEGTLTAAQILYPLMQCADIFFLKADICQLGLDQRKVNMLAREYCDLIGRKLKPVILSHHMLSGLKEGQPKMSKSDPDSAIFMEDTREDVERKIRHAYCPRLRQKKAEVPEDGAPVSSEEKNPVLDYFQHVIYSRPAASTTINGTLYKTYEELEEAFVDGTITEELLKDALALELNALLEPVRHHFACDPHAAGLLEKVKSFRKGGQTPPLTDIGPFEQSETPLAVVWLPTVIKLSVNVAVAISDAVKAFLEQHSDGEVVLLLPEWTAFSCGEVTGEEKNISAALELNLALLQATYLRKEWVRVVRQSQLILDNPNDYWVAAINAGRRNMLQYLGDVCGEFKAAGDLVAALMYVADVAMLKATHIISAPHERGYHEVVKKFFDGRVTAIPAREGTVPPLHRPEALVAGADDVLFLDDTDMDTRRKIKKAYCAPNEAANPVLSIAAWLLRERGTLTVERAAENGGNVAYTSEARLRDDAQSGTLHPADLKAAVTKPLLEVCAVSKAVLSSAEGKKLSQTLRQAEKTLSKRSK

[8] = target: T4, Tyrosyl-tRNA synthetase, putative (Trypanosoma cruzi (strain CL Brener)); test: Trypanosoma cruzi tyrosyl tRNA synthetase (TcYRS) SOP; assay type: functional; details: 30 µM
[9] = target: Chromo domain-containing protein 1 (Saccharomyces cerevisiae (strain ATCC 204508 / S288c) (Baker's yeast)) (UniProt P32657); test: ScCHD-1 Enzyme Inhibition Assay; assay type: functional; details: 30 µM; note: in the data most compounds retested in dose-response had high values
Sequence of Chromo domain-containing protein 1 (Saccharomyces cerevisiae (strain ATCC 204508 / S288c) (Baker's yeast)) (P32657 whole entry, the tested form may be a part): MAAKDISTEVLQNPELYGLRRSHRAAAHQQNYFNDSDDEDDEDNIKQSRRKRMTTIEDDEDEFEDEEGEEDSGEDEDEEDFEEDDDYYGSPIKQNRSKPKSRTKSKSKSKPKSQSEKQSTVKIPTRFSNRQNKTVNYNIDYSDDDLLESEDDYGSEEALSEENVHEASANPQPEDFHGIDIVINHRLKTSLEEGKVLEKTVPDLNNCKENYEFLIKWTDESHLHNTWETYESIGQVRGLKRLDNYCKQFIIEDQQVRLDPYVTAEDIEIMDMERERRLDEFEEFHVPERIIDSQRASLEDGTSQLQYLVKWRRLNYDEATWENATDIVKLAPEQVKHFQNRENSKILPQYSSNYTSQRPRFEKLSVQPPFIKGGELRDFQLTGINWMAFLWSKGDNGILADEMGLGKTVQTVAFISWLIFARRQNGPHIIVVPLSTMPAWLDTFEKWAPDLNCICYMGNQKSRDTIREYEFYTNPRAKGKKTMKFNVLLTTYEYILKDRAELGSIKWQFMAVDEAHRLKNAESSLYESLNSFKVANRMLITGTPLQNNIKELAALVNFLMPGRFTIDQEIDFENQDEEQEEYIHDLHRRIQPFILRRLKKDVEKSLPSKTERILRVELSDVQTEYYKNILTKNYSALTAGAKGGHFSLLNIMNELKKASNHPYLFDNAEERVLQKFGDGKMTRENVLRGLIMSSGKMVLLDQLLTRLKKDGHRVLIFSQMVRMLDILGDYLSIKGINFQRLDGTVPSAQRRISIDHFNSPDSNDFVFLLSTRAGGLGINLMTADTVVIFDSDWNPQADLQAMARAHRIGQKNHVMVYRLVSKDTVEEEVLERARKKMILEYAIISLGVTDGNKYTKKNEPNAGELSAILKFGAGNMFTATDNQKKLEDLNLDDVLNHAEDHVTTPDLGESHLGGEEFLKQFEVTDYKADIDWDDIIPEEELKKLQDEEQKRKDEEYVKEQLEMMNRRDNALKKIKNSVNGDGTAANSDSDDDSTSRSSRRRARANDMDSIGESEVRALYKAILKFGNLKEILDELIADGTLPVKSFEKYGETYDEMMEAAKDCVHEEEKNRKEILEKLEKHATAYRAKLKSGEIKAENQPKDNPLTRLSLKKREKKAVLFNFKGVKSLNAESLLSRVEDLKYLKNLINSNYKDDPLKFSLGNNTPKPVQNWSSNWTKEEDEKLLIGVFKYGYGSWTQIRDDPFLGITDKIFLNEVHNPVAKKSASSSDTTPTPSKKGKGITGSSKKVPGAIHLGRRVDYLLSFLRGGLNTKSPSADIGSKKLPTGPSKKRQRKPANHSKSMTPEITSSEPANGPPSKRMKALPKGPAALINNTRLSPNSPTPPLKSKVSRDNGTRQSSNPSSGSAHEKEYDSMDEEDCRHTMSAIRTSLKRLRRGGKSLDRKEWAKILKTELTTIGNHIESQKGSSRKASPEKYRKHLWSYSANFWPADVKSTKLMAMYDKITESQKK

Q: Which Percent Effect [1] does the source give for `CN(CCN1CCOCC1)C(=O)CCc1cccc(Cl)c1` here?
A: -0.257%

Q: What about the Percent Effect [2] of the same compound?
A: 13.2%

Q: And the Percent Effect [3]?
A: -2.72%

Q: What about the Percent Effect [4] of the same compound?
A: -7.75%

Q: What about the Percent Effect (Trypanosoma cruzi) of the same compound?
A: -4.58%

Q: And the Percent Effect [5]?
A: -9.47%

Q: And the Percent Effect [6]?
A: 12.2%

Q: What about the Percent Effect (Homo sapiens) of the same compound?
A: 17.3%

Q: And the Percent Effect [7]?
A: 1.06%

Q: What about the Percent Effect [8] of the same compound?
A: 7.79%

Q: And the Percent Effect [9]?
A: -4.62%

Q: Which results are given for `COCCNC(=O)Nc1ccc(-n2cncn2)c(F)c1`?
A: Percent Effect [1]: -6.54%; Percent Effect [2]: 0%; Percent Effect [3]: -12.8%; Percent Effect [4]: 0.712%; Percent Effect (Trypanosoma cruzi): -4.7%; Percent Effect [5]: 0%; Percent Effect [6]: 4.51%; Percent Effect (Homo sapiens): 28.2%; Percent Effect [7]: 2.45%; Percent Effect [8]: 0%; Percent Effect [9]: -7.16%

Q: Which Percent Effect [1] does the source give for `COc1c(C2CCCN2CC(=O)Nc2cc(C)no2)c(C)nn1C` (stereo not drawn) here?
A: -5.41%

Q: What about the Percent Effect [2] of the same compound?
A: 13.5%

Q: What about the Percent Effect [3] of the same compound?
A: -3.77%

Q: What about the Percent Effect [4] of the same compound?
A: 4.82%

Q: What about the Percent Effect (Trypanosoma cruzi) of the same compound?
A: -4.74%

Q: What about the Percent Effect [5] of the same compound?
A: -2.03%

Q: What about the Percent Effect [6] of the same compound?
A: 6.82%

Q: And the Percent Effect (Homo sapiens)?
A: 0.794%

Q: What about the Percent Effect [7] of the same compound?
A: 5.94%

Q: And the Percent Effect [8]?
A: 11%

Q: And the Percent Effect [9]?
A: 3.98%

Q: How did the Percent Effect [1] turn out when `O=C(NCc1nnc2n1CCC2)N(Cc1ccco1)C1CC1` was run?
A: -0.0964%

Q: What about the Percent Effect [2] of the same compound?
A: 8.11%

Q: And the Percent Effect [3]?
A: -2.14%

Q: And the Percent Effect [4]?
A: 3.8%

Q: And the Percent Effect (Trypanosoma cruzi)?
A: -2.12%

Q: What about the Percent Effect [5] of the same compound?
A: -2.86%

Q: What about the Percent Effect [6] of the same compound?
A: 20.3%

Q: What about the Percent Effect (Homo sapiens) of the same compound?
A: 14.6%

Q: And the Percent Effect [7]?
A: 3.7%

Q: What about the Percent Effect [8] of the same compound?
A: 12.2%

Q: And the Percent Effect [9]?
A: -2.31%

Q: For `CCc1cccc(N2CCC(NC(=O)c3ccc(=O)[nH]n3)CC2)c1`, which Percent Effect [1] is on record?
A: -0.605%

Q: What about the Percent Effect [2] of the same compound?
A: 3.8%

Q: And the Percent Effect [3]?
A: 2.33%

Q: What about the Percent Effect [4] of the same compound?
A: 1.07%

Q: And the Percent Effect (Trypanosoma cruzi)?
A: -4.82%

Q: What about the Percent Effect [5] of the same compound?
A: 4.52%

Q: And the Percent Effect [6]?
A: 15.8%

Q: And the Percent Effect (Homo sapiens)?
A: 21%

Q: What about the Percent Effect [7] of the same compound?
A: 5.21%

Q: What about the Percent Effect [8] of the same compound?
A: 15.2%

Q: And the Percent Effect [9]?
A: -11.3%

Q: For `COc1cccc(C(=O)N2CCCC(c3cc(C)[nH]n3)C2)c1OC` (stereo not drawn), which Percent Effect [1] is on record?
A: -3.02%

Q: And the Percent Effect [2]?
A: 10.8%

Q: What about the Percent Effect [3] of the same compound?
A: -3.74%

Q: What about the Percent Effect [4] of the same compound?
A: -1.79%

Q: What about the Percent Effect (Trypanosoma cruzi) of the same compound?
A: 8.4%

Q: And the Percent Effect [5]?
A: -2.81%

Q: And the Percent Effect [6]?
A: 11.7%

Q: And the Percent Effect (Homo sapiens)?
A: 17.4%

Q: What about the Percent Effect [7] of the same compound?
A: 4.43%

Q: And the Percent Effect [8]?
A: 16.1%

Q: What about the Percent Effect [9] of the same compound?
A: -5.21%

Q: `CCOc1ccnc(N2CCN(C(=O)c3cc(Cl)c[nH]3)CC2)n1` was tested. Which Percent Effect [1] did it give?
A: -4.52%

Q: What about the Percent Effect [2] of the same compound?
A: 12.7%

Q: And the Percent Effect [3]?
A: 0.626%

Q: What about the Percent Effect [4] of the same compound?
A: 5.17%

Q: And the Percent Effect (Trypanosoma cruzi)?
A: 1.98%

Q: What about the Percent Effect [5] of the same compound?
A: 0.38%

Q: And the Percent Effect [6]?
A: 2.54%

Q: And the Percent Effect (Homo sapiens)?
A: 0.798%

Q: And the Percent Effect [7]?
A: 9.36%

Q: What about the Percent Effect [8] of the same compound?
A: 21.5%

Q: What about the Percent Effect [9] of the same compound?
A: -5.03%

Q: For `Cc1nc(CN(Cc2cccs2)C2CCS(=O)(=O)C2)oc1C` (stereo not drawn), which Percent Effect [1] is on record?
A: -3.68%

Q: And the Percent Effect [2]?
A: 15.8%

Q: What about the Percent Effect [3] of the same compound?
A: -1.59%

Q: What about the Percent Effect [4] of the same compound?
A: 1.17%

Q: What about the Percent Effect (Trypanosoma cruzi) of the same compound?
A: -3.27%

Q: What about the Percent Effect [5] of the same compound?
A: 2.16%

Q: And the Percent Effect [6]?
A: 6.85%

Q: And the Percent Effect (Homo sapiens)?
A: -8.22%

Q: What about the Percent Effect [7] of the same compound?
A: 5.42%

Q: And the Percent Effect [8]?
A: 23.5%

Q: What about the Percent Effect [9] of the same compound?
A: 1.43%
